Counter-ions that a name gives are not always drawn. ± gives the standard deviation of the averaged measurements.
Test system: Listeria monocytogenes 10403S
Test: growth inhibition relative to ceftriaxone-alone control; higher = stronger potentiation of ceftriaxone growth inhibition
Settings: 10 µM; ceftriaxone 1 ug/ml; 12 h
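Also: End-point A600 read in BHI broth at 37 °C with 2% DMSO, inhibition computed as (1 − OD with compound plus ceftriaxone ÷ OD with ceftriaxone only) × 100.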

Row | Structure (SMILES) | growth inhibition [%]
1 | COc1cc(C)c(N(C)C(=O)CN(C)C)cc1Nc1nc(Nc2cccc(F)c2C(N)=O)c2cc[nH]c2n1 | -0.447 ± 1
2 | COc1cc2c(cc1Nc1nc(Nc3cccc(F)c3C(N)=O)c3cc[nH]c3n1)N(C(=O)CN1CCN(C(C)C)CC1)CC2 | -7.97 ± 11
3 | NS(=O)(=O)c1ccc(NC=C2C(=O)Nc3ccc4ncsc4c32)cc1 | -8.58 ± 4.7
4 | Cc1nc(Nc2ncc(C(=O)Nc3c(C)cccc3Cl)s2)cc(N2CCN(CCO)CC2)n1 | 32 ± 20
5 | COc1ccc(-c2nn3ncccc3c2-c2ccnc(Nc3cccc(C(F)(F)F)c3)n2)cc1 | 2.98 ± 4.9
6 | O=S(=O)(CCNCc1ccc(-c2ccc3ncnc(Nc4ccc(OCc5cccc(F)c5)c(Cl)c4)c3c2)o1)c1ccccc1 | -0.141 ± 13
7 | O=C1Nc2ccccc2C1=C1CCc2cc(O)ccc21 | 7.57 ± 3.2
8 | CCn1c(-c2nonc2N)nc2c(C#CC(C)(C)O)ncc(OCC3CCNCC3)c21 | 29.8 ± 9.6
9 | CNC(=O)c1ccccc1Nc1nc(Nc2ccc(N3CCOCC3)cc2OC)ncc1Cl | -3.4 ± 13
10 | Cc1ccc(C(=O)NC2CCC2)cc1-c1ccc(C(=O)NCC2CC2)cc1 | -1.49 ± 1.4
11 | NC(=O)c1sc(-n2cnc3ccccc32)cc1OCc1ccccc1Br | -4.4 ± 0.65
12 | COc1cc2ncn(-c3cc(OCc4ccccc4C(F)(F)F)c(C(=O)N(C)C)s3)c2cc1OC | -5.41 ± 4.1
13 | O=C(O[C@H]1CN[C@H](C#Cc2cc3ncnc(Nc4ccc5c(cnn5Cc5ccccc5)c4)c3s2)C1)N1CCOCC1 | -5.28 ± 15
14 | C[C@@H](N)[C@H]1CC[C@H](C(=O)Nc2ccncc2)CC1 | 24.6 ± 17
15 | Nc1nc(Nc2ccc(S(N)(=O)=O)cc2)nn1C(=O)c1c(F)cccc1F | 27.6 ± 6.5
16 | COc1ccc(CNC(=O)c2ccc(-c3cc(-c4nnc(C)o4)ccc3C)cc2)cc1 | 9.02 ± 3.7
17 | COc1ccc(C2=C(N3CCc4ccccc43)C(=O)NC2=O)cc1 | -2.53 ± 0.37
18 | CNC(=O)c1cc(COc2nnc(Nc3ccc(Cl)cc3)c3ccoc23)ccn1 [Telatinib (BAY 57-9352)] | 22.8 ± 32
19 | CCn1cc(-c2ccnc3[nH]ccc23)c(-c2cccc(NC(=O)Nc3ccc(OCc4ccccc4)cc3)c2)n1 | -0.807 ± 2.3
20 | O=C1NC(=O)[C@@H](c2cn3c4c(cccc24)CCC3)[C@@H]1c1c[nH]c2ccccc12 [ARQ 197 (Tivantinib)] | 63.3 ± 38
21 | CC(C)c1cnn2c(NCc3ccccc3)cc(NCCCCCCN)nc12 | 102 ± 5.9

Row | Structure (SMILES) | growth inhibition [%]
22 | CC1(COc2ccc3c(c2)ncn3-c2ccc3cccc(N4CCC(N)CC4)c3n2)COC1 | 32 ± 14
23 | COC(=O)c1ccc2c(c1)C(=Cc1cc(Br)c(O)c(Br)c1)C(=O)N2 | 12.4 ± 1.5
24 | Cc1nc(N)sc1-c1ccnc(Nc2ccc(N3CCOCC3)cc2)n1 | -5.25 ± 7.3
25 | CNC(=O)c1ncccc1Nc1nc(Nc2cc3c(cc2OC)CCCN3C(=O)CN(C)C)nc2[nH]ccc12 | -2.03 ± 1.3
26 | Nc1nc(-c2ccc3c(c2)C(=Cc2cc(Br)c(O)c(Br)c2)C(=O)N3)cs1 | 3.8 ± 2.8
27 | COc1ccc(-c2nn3ncccc3c2-c2ccnc(Nc3ccc4c(c3)OCCO4)n2)cc1 | -7.96 ± 4.1
28 | NC(=O)c1sc(-n2cnc3cc(C(F)(F)F)ccc32)cc1OCc1ccccc1Br | -7.84 ± 1.8
29 | Fc1ccc(-c2ncn(C3CCNCC3)c2-c2ccnc(Oc3ccc(Oc4ccccc4)cc3)n2)cc1 | 12.2 ± 24
30 | CC(C)n1nc(-c2cc3cc(O)ccc3[nH]2)c2c(N)ncnc21 | 16.2 ± 10
31 | COc1ccc2cc(-c3c(-c4ccncc4)nc(-c4ccc([S+](C)[O-])cc4C)n3C)ccc2c1 (stereo not drawn) | 17.6 ± 9
32 | COc1ccccc1Nc1ncc(-c2ccccc2)o1 | 1.22 ± 3.5
33 | N#Cc1cccc(Nc2ncc(-c3ccccc3)o2)c1 | -4.01 ± 1.7
34 | COc1cc(OC)c(/C=C/S(=O)(=O)Cc2ccc(OC)c(NCC(=O)O)c2)c(OC)c1 | 4.69 ± 0.45
35 | C#Cc1cccc(Nc2ncnc3cc(OCCOC)c(OCCOC)cc23)c1 [Erlotinib HCl] | 18.6 ± 18
36 | CS(=O)(=O)CCNCc1ccc(-c2ccc3ncnc(Nc4ccc(OCc5cccc(F)c5)c(C(F)(F)F)c4)c3c2)o1 | -12.1 ± 6.9
37 | Oc1cccc(-c2nc(N3CCOCC3)c3oc4ncccc4c3n2)c1 | 22.4 ± 24
38 | O=C(NCC1CC1)c1ccc(-c2cccc(C(=O)NC3CC3)c2)cc1 | -0.0355 ± 1.1
39 | FC(F)(F)c1cccc(-c2nn3ncccc3c2-c2ccnc(Nc3ccc4c(c3)OCCO4)n2)c1 | -5.79 ± 1.8
40 | C=CC(=O)N1CCC[C@@H](n2nc(-c3ccc(Oc4ccccc4)cc3)c3c(N)ncnc32)C1 | 42.1 ± 24
41 | Fc1ccc(-c2nn3ccccc3c2-c2ccncc2)cc1 | 20.7 ± 8.6
42 | O=C(Nc1n[nH]c2nc(-c3ccco3)c(Br)cc12)C1CC1 | -3.36 ± 3.1

Row | Structure (SMILES) | growth inhibition [%]
43 | Cc1cnc(NC(=O)Nc2cc(Br)c(C)cc2OC[C@@H]2CNCCO2)cn1 | 61.8 ± 50
44 | O=C(Nc1n[nH]c2nnc(-c3cccnc3)cc12)C1CC1 | -0.393 ± 1.3
45 | CC(C)COC(=O)c1ccc2c(c1)/C(=C/Nc1ccc(S(N)(=O)=O)cc1)C(=O)N2 | -6.41 ± 14
46 | Cn1cc(-c2ccc3ncc(Cc4ccc5ncccc5c4)n3n2)cn1 | -1.22 ± 3.1
47 | Cc1nc(-c2ccccc2)n2nc(NCCCN3CCOCC3)ncc12 | 0.025 ± 1.1
48 | Oc1c2ccccc2c2c3c(cccc13)N=N2 | 10.4 ± 10
49 | C/C(Nc1ccc(S(N)(=O)=O)cc1)=C1/C(=O)Nc2ccccc21 | -3.55 ± 0.8
50 | NC(=O)c1sc(-n2cnc3ccc(C(F)(F)F)cc32)cc1OCc1ccccc1Br | -2.79 ± 1.9
51 | COc1cc(C=NNc2ncnc3c2cnn3Cc2ccccc2)ccc1O | -10.8 ± 3.7
52 | CS(=O)(=O)CCN(CC#N)Cc1ccc(-c2ccc3ncnc(Nc4ccc(OCc5cccc(F)c5)c(Cl)c4)c3c2)o1 | 1.01 ± 5.1
53 | Cc1ccc(NC(=O)CC2CC2)cc1-c1ccc(C(=O)NCC2CC2)cc1 | -0.462 ± 0.33
54 | Cc1cc(C(=O)NOCCO)c(Nc2ccc(I)cc2F)n(C)c1=O | 13.2 ± 5.6
55 | NS(=O)(=O)c1cccc(-c2cc3ccncc3cc2OCc2ccccc2)c1 | 8.53 ± 3.9
56 | O=C1NC(=O)C(c2cccc(Cl)c2)=C1Nc1ccc(Cl)c(C(=O)O)c1 | 9.83 ± 0.41
57 | NC(=O)c1cccc(Nc2nccc(Nc3cccc4[nH]ncc34)n2)c1 | 0.727 ± 1.3
58 | CCOc1cc2ncc(C#N)c(Nc3ccc(F)c(Cl)c3)c2cc1NC(=O)/C=C/CN(C)C [Pelitinib (EKB-569)] | 14.9 ± 10
59 | CNC(=O)c1ccc(-c2cnc3ncc(Cc4ccc5ncccc5c4)n3n2)cc1F | 16.9 ± 8.9
60 | CO[C@H]1C[C@@H]2CC[C@@H](C)[C@@](O)(O2)C(=O)C(=O)N2CCCC[C@H]2C(=O)O[C@H]([C@H](C)C[C@@H]2CC[C@@H](OP(C)(C)=O)[C@H](OC)C2)CC(=O)[C@H](C)/C=C(\C)[C@@H](O)[C@@H](OC)C(=O)[C@H](C)C[C@H](C)/C=C/C=C/C=C/1C [Deforolimus (Ridaforolimus)] | 39.2 ± 14
61 | CN1CCN(c2cccc(Nc3nc4c(-c5ccc(S(C)(=O)=O)cc5)cccn4n3)c2)CC1 | 69 ± 27
62 | CCN(CC)CCCCNc1ncc2cc(-c3cc(OC)cc(OC)c3)c(NC(=O)NC(C)(C)C)nc2n1 | 23.2 ± 6.8
63 | COc1ccc2c(-c3ccnc(Nc4cccc(OC(F)(F)F)c4)n3)cnn2n1 | -7.53 ± 17

— the supplement of paper PMC5641865, “A screen for kinase inhibitors identifies antimicrobial imidazopyridine aminofurazans as specific inhibitors of the Listeria monocytogenes PASTA kinase PrkA” (The Journal of Biological Chemistry, 2017)
